Several values for one entry are separate records, joined by “and”; a condition that tells them apart may be missing. Equal entries are not always repeated. Inconclusive results are not listed. A call without a number means that no potency is given here. Some structures have more than one record in an assay (separate samples or runs), and their calls can disagree. Activity calls are given as the source filed them. Unless noted, the call rests on the fitted dose curve; in most records, active means well fitted curve in the direction sought with a large enough effect in the repeat runs; inconclusive means weak or mixed curves; inactive means no such curve, though single readings can be large; an effect the other way counts as inactive or inconclusive. Starred links: 1 amine or outer side, 2 acyl side, 3 side chain; linkers in the order of their positions; H or OH if unused. Positions of bridges follow the written chain, without caps; N, C: chain ends. Non-standard residues stand in square brackets, D forms with d. Residues, ends and D or L forms follow the SMILES beside them. Chains are numbered I, II in the order given. Actinocin(9to1) = Cc1c2oc3c(C)ccc(C(=O)[*:1])c3nc-2c(C(=O)[*:2])c(N)c1=O; NMeV = CN[C@H](C(=O)O)C(C)C; Sar = CNCC(=O)O
Tests used:
[1] = qHTS assay to identify aromatase inhibitors - cell viability counter screen (AID 743084);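 further: cells stimulated with testosterone during compound exposure; nearly all actives have a fitted effect of over 55% in size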; further: potency means the concentration at half of the fitted maximal effect
[2] = biological target: Aryl hydrocarbon receptor (Homo sapiens) (UniProt P35869); assay: qHTS assay to identify small molecule that activate the aryl hydrocarbon receptor (AhR) signaling pathway (AID 743085); further: nearly all actives have a fitted effect of over 15% in size; further: potency means the concentration at half of the fitted maximal effect;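 on activation: HG2L7.5c1 human HepG2 liver cells with stably integrated DRE-driven firefly reporter; series mostly up to about 70 µM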
Summary of the method: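 24 h compound exposure, 37C, HepG2-derived HG2L7.5c1 cells with DRE-responsive luciferase. Readouts: fluorescence viability, then luminescence at room temperature after 30 min.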

[3] = qHTS assay to identify small molecule that activate the aryl hydrocarbon receptor (AhR) signaling pathway - cell viability counter screen (AID 743086); further: nearly all actives have a fitted effect of over 45% in size; further: potency means the concentration at half of the fitted maximal effect
Summary of the method: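 HepG2-AhR-luc (HG2L7.5c1) cells, 4000/well, were preincubated 5 h at 37C, exposed to compound in qHTS format for 24 hr at 37C, then given CellTiter-Fluor for 30 min; viability was read as fluorescence in the reporter wells.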

[4] = biological target: Peroxisome proliferator-activated receptor gamma (Homo sapiens) (UniProt P37231); assay: qHTS assay to identify small molecule agonists of the peroxisome proliferator-activated receptor gamma (PPARg) signaling pathway (AID 743094; active means well fitted activation curve with a large enough effect in the signal ratio in the repeat runs, not every such curve was filed as active; the % refers to the signal ratio)
Summary of the method: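 Fluorescence-based beta-lactamase readout in HEK293H PPARg UAS-bla cells after 17 h compound exposure (37C) and 1 h B/G FRET substrate incubation at room temperature.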

[5] = qHTS assay to identify small molecule antagonists of the peroxisome proliferator-activated receptor gamma (PPARg) signaling pathway - cell viability counter screen (AID 743194); further: nearly all actives have a fitted effect of over 55% in size; further: potency means the concentration at half of the fitted maximal effect
Summary of the method: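 PPARg-UAS-bla HEK293H cells were plated, rested 5 h at 37 C, then treated with compounds plus rosiglitazone (50 nM final) for 17 h at 37 C; viability was then read by CellTiter-Glo luminescence after 30 min at room temperature.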

[6] = qHTS assay for small molecule agonists of the antioxidant response element (ARE) signaling pathway (AID 743202; active means well fitted activation curve with a large enough effect in the signal ratio in the repeat runs, not every such curve was filed as active; the % refers to the signal ratio; further: potency means the concentration at half of the fitted maximal effect)
Summary of the method: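 Steps: seed ARE-bla HepG2 cells (2,000/well); incubate 5 h at 37 C; add compounds by pin tool; incubate 16 h at 37 C; add FRET substrate; read fluorescence after 2 h at RT.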

[7] = qHTS assay for small molecule agonists of the antioxidant response element (ARE) signaling pathway - cell viability counter screen (AID 743203; calls by dose curve; further: nearly all actives have a fitted effect of over 55% in size; further: potency means the concentration at half of the fitted maximal effect)
Summary of the method: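 Parallel cytotoxicity read-out for the ARE-bla screen: HepG2 reporter cells, 16 hrs with compounds, then CellTiter-Glo luminescence.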

[8] = qHTS assay for small molecule activators of the heat shock response signaling pathway - cell viability counter screen (AID 743209); further: nearly all actives have a fitted effect of over 50% in size; further: potency means the concentration at half of the fitted maximal effect
Summary of the method: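 To flag cytotoxic compounds, HSE-bla HeLa cells plated at 1500 cells/well were dosed for 5 h at 37 C, followed by the reporter FRET read and then CellTiter-Glo, with luminescence recorded 30 min after reagent addition.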

[9] = qHTS assay for small molecule activators of the heat shock response signaling pathway (AID 743210; active means well fitted activation curve with a large enough effect in the signal ratio in the repeat runs, with a control signal flat, not every such curve was filed as active; the % refers to the signal ratio; further: potency means the concentration at half of the fitted maximal effect;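 on activation: HeLa cells with beta-lactamase reporter driven by heat shock elements; series mostly up to about 63 µM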)
Summary of the method: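 Activation of heat shock element-controlled beta-lactamase expression is measured in HeLa cells by LiveBLAzer FRET fluorescence, with compound exposure lasting 5 h at 37 C and substrate loading 2.5 h at room temperature.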

[10] = biological target: Peroxisome proliferator-activated receptor gamma (Homo sapiens) (UniProt P37231); assay: qHTS assay to identify small molecule antagonists of the peroxisome proliferator-activated receptor gamma (PPARg) signaling pathway (AID 743191; calls by dose curve; further: series mostly up to about 63 µM; nearly all actives have a fitted effect of over 30% in size)
Summary of the method: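 GeneBLAzer PPARg UAS-bla HEK293H cells carrying a UAS-driven beta-lactamase reporter were plated at 3000 cells/well, preincubated 5 h at 37C, then given compound for 17 h at 37C; LiveBLAzer B/G FRET substrate was read after 1 h at room temperature.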

Aryl hydrocarbon receptor (Homo sapiens), sequence (P35869 whole entry, looked up): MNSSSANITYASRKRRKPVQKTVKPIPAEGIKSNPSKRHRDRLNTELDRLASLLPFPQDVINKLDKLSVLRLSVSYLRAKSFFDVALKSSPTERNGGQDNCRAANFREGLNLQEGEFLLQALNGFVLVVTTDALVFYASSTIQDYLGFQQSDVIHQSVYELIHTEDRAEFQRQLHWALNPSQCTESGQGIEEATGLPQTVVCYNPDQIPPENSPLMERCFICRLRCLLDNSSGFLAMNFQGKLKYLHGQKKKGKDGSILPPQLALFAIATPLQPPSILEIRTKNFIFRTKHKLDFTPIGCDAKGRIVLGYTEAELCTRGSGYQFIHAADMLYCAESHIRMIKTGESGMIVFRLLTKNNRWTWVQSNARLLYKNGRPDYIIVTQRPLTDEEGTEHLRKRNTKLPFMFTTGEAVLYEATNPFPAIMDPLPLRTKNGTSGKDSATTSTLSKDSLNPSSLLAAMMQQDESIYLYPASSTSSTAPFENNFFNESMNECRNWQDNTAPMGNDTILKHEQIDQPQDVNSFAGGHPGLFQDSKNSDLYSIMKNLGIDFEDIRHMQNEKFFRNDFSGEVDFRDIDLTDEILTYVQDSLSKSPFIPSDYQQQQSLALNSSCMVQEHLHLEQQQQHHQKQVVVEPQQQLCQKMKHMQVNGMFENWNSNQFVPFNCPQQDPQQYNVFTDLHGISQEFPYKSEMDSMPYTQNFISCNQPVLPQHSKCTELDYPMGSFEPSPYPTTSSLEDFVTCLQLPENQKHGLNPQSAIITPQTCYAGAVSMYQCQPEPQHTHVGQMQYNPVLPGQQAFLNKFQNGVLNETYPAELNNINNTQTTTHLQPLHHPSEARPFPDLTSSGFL
Peroxisome proliferator-activated receptor gamma (Homo sapiens), sequence (P37231 whole entry, looked up): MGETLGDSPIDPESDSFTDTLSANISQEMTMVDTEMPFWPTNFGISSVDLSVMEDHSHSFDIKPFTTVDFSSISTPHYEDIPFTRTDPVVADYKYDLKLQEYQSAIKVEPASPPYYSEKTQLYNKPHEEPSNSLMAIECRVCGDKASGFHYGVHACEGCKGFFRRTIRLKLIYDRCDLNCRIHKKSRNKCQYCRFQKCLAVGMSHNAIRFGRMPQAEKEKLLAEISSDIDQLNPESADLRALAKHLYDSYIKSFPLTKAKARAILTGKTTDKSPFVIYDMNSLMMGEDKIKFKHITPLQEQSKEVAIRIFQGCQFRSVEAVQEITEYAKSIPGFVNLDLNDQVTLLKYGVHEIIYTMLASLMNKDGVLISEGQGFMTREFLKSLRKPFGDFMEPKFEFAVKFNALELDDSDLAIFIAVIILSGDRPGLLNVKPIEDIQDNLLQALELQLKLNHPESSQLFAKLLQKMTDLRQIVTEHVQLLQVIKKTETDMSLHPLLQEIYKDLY

## Cc1ccc(-c2cc(C(F)(F)F)nn2-c2ccc(S(N)(=O)=O)cc2)cc1
[1]
  Potency: inactive and 54.3 µM (active)
[2]
  Potency: inactive
[3]
  Potency: inactive
[4]
  Potency: inactive
[5]
  Potency: inactive
[6]
  Potency: 26.6 µM (active)
[7]
  Potency: 61.1 µM (active) and inactive
[8]
  Potency: inactive
[9]
  Potency: inactive

## CC(=O)OCC1=C(C(=O)O)N2C(=O)[C@@H](NC(=O)Cc3cccs3)[C@H]2SC1
[1]
  Potency: inactive
[2]
  Potency: inactive
[3]
  Potency: inactive
[4]
  Potency: inactive
[5]
  Potency: inactive
[7]
  Potency: inactive
[8]
  Potency: inactive

## CCC(=O)/C=C/C1C(C)=CCCC1(C)C (stereo unspecified)
[1]
  Potency: inactive
[2]
  Potency: inactive
[3]
  Potency: inactive
[4]
  Potency: inactive
[5]
  Potency: inactive
[6]
  Potency: inactive
[7]
  Potency: inactive
[8]
  Potency: inactive
[9]
  Potency: inactive

## NCCCCCC(=O)O
[1]
  Potency: inactive
[2]
  Potency: inactive
[3]
  Potency: inactive
[4]
  Potency: inactive
[5]
  Potency: inactive
[6]
  Potency: inactive
[7]
  Potency: inactive
[8]
  Potency: inactive
[9]
  Potency: inactive

## COc1ccc(Cc2cnc(N)nc2N)cc1OC
[1]
  Potency: inactive
[2]
  Potency: inactive
[3]
  Potency: inactive
[4]
  Potency: inactive
[5]
  Potency: inactive
[6]
  Potency: inactive
[7]
  Potency: inactive
[8]
  Potency: inactive
[9]
  Potency: inactive

## O=C(Cl)c1cccc(C(=O)Cl)c1
[1]
  Potency: inactive
[2]
  Potency: inactive
[3]
  Potency: inactive
[4]
  Potency: inactive
[5]
  Potency: inactive
[6]
  Potency: inactive
[7]
  Potency: inactive
[8]
  Potency: inactive
[9]
  Potency: inactive

## CC(=O)CC(C)=O
[1]
  Potency: inactive
[2]
  Potency: inactive
[3]
  Potency: inactive
[4]
  Potency: inactive
[5]
  Potency: inactive
[6]
  Potency: inactive
[7]
  Potency: inactive
[8]
  Potency: inactive
[9]
  Potency: inactive

## CC(C)C(=O)c1c(C(C)C)nn2ccccc12
[1]
  Potency: inactive
[2]
  Potency: inactive
[3]
  Potency: inactive
[4]
  Potency: inactive
[5]
  Potency: inactive
[6]
  Potency: inactive
[7]
  Potency: inactive
[9]
  Potency: inactive

## O=C(OCc1ccccc1)c1ccc(O)cc1
[1]
  Potency: inactive
[2]
  Potency: inactive
[3]
  Potency: inactive
[4]
  Potency: inactive
[5]
  Potency: inactive
[6]
  Potency: inactive
[7]
  Potency: inactive
[8]
  Potency: inactive
[9]
  Potency: inactive

## CCCCCCCCCCCCc1ccccc1O
[1]
  Potency: 30.2 µM (active) and 54.5 µM (active)
[2]
  Potency: inactive
[3]
  Potency: inactive
[5]
  Potency: 48.3 µM (active) and 17.4 µM (active)
[8]
  Potency: 17.2 µM (active) and 24.5 µM (active)

## Cc1c(O)cccc1C(=O)N[C@@H](CSc1ccccc1)[C@H](O)CN1C[C@H]2CCCC[C@H]2C[C@H]1C(=O)NC(C)(C)C
[1]
  Potency: 7.5 µM (active) and 2.98 µM (active)
[2]
  Potency: inactive
[3]
  Potency: 13.3 µM (active) and 11.9 µM (active)
[5]
  Potency: 21.3 µM (active) and 26.6 µM (active)
[8]
  Potency: inactive

## CC(=O)O[C@]1(C(C)=O)CC[C@H]2[C@@H]3C[C@H](C)C4=CC(=O)CC[C@]4(C)[C@H]3CC[C@@]21C
[1]
  Potency: inactive
[2]
  Potency: inactive
[3]
  Potency: inactive
[10]
  Potency: inactive
[5]
  Potency: inactive
[8]
  Potency: inactive

## Cc1cc(Cc2cc(C)cc(C(C)(C)C)c2O)c(O)c(C(C)(C)C)c1
[1]
  Potency: 54.8 µM (active) and 61.1 µM (active)
[2]
  Potency: inactive
[3]
  Potency: inactive
[5]
  Potency: 12.4 µM (active) and 11 µM (active)
[7]
  Potency: 17.3 µM (active) and 27.3 µM (active)
[8]
  Potency: 11 µM (active) and 13.8 µM (active)

## O
[1]
  Potency: inactive
[2]
  Potency: inactive
[3]
  Potency: inactive
[5]
  Potency: inactive
[6]
  Potency: inactive
[8]
  Potency: inactive

## CC1=C(C=O)C(C)(C)CC=C1
[1]
  Potency: inactive
[2]
  Potency: inactive
[3]
  Potency: inactive
[4]
  Potency: inactive
[8]
  Potency: inactive
[9]
  Potency: inactive

## NCCO
[1]
  Potency: inactive
[2]
  Potency: inactive
[3]
  Potency: inactive
[5]
  Potency: inactive
[6]
  Potency: inactive
[8]
  Potency: inactive
[9]
  Potency: inactive

## O=C(Nc1ccccc1SSc1ccccc1NC(=O)c1ccccc1)c1ccccc1
[1]
  Potency: 15.4 µM (active) and 48.6 µM (active)
[2]
  Potency: 30.8 µM (active) and 34.4 µM (active)
[3]
  Potency: inactive
[5]
  Potency: inactive
[7]
  Potency: inactive

## COc1ccc(CCN2CCC(Nc3nc4ccccc4n3Cc3ccc(F)cc3)CC2)cc1
[1]
  Potency: 26.6 µM (active) and 12.5 µM (active)
[2]
  Potency: inactive
[3]
  Potency: 23.7 µM (active) and 9.9 µM (active)
[5]
  Potency: 4.46 µM (active) and 26.6 µM (active)
[8]
  Potency: 17.8 µM (active) and inactive
[9]
  Potency: inactive

## CNCCC(Oc1ccc(C(F)(F)F)cc1)c1ccccc1 (stereo unspecified)
[1]
  Potency: inactive and 47.9 µM (active)
[2]
  Potency: inactive
[3]
  Potency: inactive and 60.3 µM (active)
[5]
  Potency: 48.4 µM (active)

## Nc1nc(=S)c2[nH]cnc2[nH]1
[1]
  Potency: inactive
[2]
  Potency: inactive and 61.1 µM (active)
[3]
  Potency: inactive
[5]
  Potency: 2.98 µM (active)
[6]
  Potency: 4.73 µM (active)
[7]
  Potency: 3.86 µM (active)
[8]
  Potency: inactive
[9]
  Potency: inactive

## Cc1occc(=O)c1OC(=O)C(C)C
[1]
  Potency: inactive
[2]
  Potency: inactive
[3]
  Potency: inactive
[5]
  Potency: inactive
[8]
  Potency: inactive
[9]
  Potency: inactive

## CC(C)(C)c1cc(C(C)(C)C)c(O)c(C(C)(C)C)c1
[1]
  Potency: inactive
[2]
  Potency: inactive
[3]
  Potency: inactive
[5]
  Potency: inactive
[7]
  Potency: inactive
[8]
  Potency: 54.9 µM (active) and 49 µM (active)

## CC(C)(c1ccccc1)c1ccc(Nc2ccc(C(C)(C)c3ccccc3)cc2)cc1
[1]
  Potency: inactive
[2]
  Potency: inactive
[3]
  Potency: inactive
[5]
  Potency: inactive
[7]
  Potency: inactive
[8]
  Potency: inactive

## CC(C)CCCCCCc1ccc(O)cc1
[1]
  Potency: inactive and 31.2 µM (active)
[2]
  Potency: inactive
[3]
  Potency: inactive
[4]
  Potency: inactive
[7]
  Potency: inactive
[8]
  Potency: 39.6 µM (active) and 54.9 µM (active)

## Cc1ccc(S(=O)(=O)Oc2ccc(N=Nc3ccc(-c4ccc(N=Nc5c(O)ccc6cc(S(=O)(=O)O)cc(S(=O)(=O)O)c56)c(C)c4)cc3C)cc2)cc1
[1]
  Potency: 10.9 µM (active) and 10 µM (active)
[2]
  Potency: inactive
[3]
  Potency: 9.73 µM (active) and 14.1 µM (active)
[5]
  Potency: inactive
[7]
  Potency: inactive
[8]
  Potency: inactive
[9]
  Potency: inactive

## COc1ccc(COC(C)=O)cc1
[1]
  Potency: inactive
[2]
  Potency: inactive
[3]
  Potency: inactive
[5]
  Potency: inactive
[6]
  Potency: inactive
[7]
  Potency: inactive
[8]
  Potency: inactive
[9]
  Potency: inactive and 54.9 µM (active)

## CCCCC(CC)COC(=O)CC(C(=O)OCC(CC)CCCC)S(=O)(=O)O (stereo unspecified)
[1]
  Potency: inactive
[2]
  Potency: inactive
[3]
  Potency: inactive
[4]
  Potency: inactive
[8]
  Potency: 52.9 µM (active)

## CCCCCCCCCCCCCC[P+](CCCC)(CCCC)CCCC
[1]
  Potency: 17.1 µM (active) and 19.3 µM (active)
[2]
  Potency: inactive
[3]
  Potency: 68.2 µM (active) and 54.5 µM (active)
[5]
  Potency: 3.45 µM (active) and 3.47 µM (active)
[7]
  Potency: 15.3 µM (active) and 10.9 µM (active)
[8]
  Potency: 6.88 µM (active) and 13.8 µM (active)

## Cc1c2oc3c(C)ccc(C(=O)N[C@@H]4C(=O)N[C@H](C(C)C)C(=O)N5CCC[C@H]5C(=O)N(C)CC(=O)N(C)[C@@H](C(C)C)C(=O)O[C@@H]4C)c3nc-2c(C(=O)N[C@@H]2C(=O)N[C@H](C(C)C)C(=O)N3CCC[C@H]3C(=O)N(C)CC(=O)N(C)[C@@H](C(C)C)C(=O)O[C@@H]2C)c(N)c1=O (I: T[dV]P[Sar][NMeV] / II: T[dV]P[Sar][NMeV]; ester I:1-I:C, II:1-II:C; linker I:N-II:N via Actinocin(9to1))
[1]
  Potency: 7.48 µM (active)
[2]
  Potency: inactive
[3]
  Potency: 18.8 nM (active) and 14.9 µM (active)
[9]
  Potency: inactive

— PubChem BioAssay (Tox21)
